Data published in PubChem BioAssay (Tox21).
Activity calls are given as the source filed them. Unless noted, the call rests on the fitted dose curve; in most records, active means well fitted curve in the direction sought with a large enough effect in the repeat runs; inconclusive means weak or mixed curves; inactive means no such curve, though single readings can be large; an effect the other way counts as inactive or inconclusive.

Assays:
[1] = qHTS assay for small molecule agonists of the p53 signaling pathway (AID 651631; calls by dose curve; further: nearly all actives have a fitted effect of over 15% in size; further: potency means the concentration at half of the fitted maximal effect)
Outline: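 We treat p53RE-bla HCT-116 cells with compounds for 16 h at 37 °C, add LiveBLAzer B/G FRET substrate for 2 h at room temperature, and measure fluorescence intensity.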

[2] = qHTS assay for small molecules that induce genotoxicity in human embryonic kidney cells expressing luciferase-tagged ATAD5 (AID 651632); further: nearly all actives have a fitted effect of over 15% in size
Outline: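 HEK293T cells carrying a luciferase reporter tagged to ATAD5 were exposed to compound or DMSO vehicle for 16 hr at 37C, 5% CO2. Amplite was added, and after 30 min at room temperature luciferase activity was read as a marker of ATAD5 induction.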

[3] = qHTS assay for small molecule agonists of the p53 signaling pathway - cell viability (AID 651633; calls by dose curve; further: nearly all actives have a fitted effect of over 30% in size; further: potency means the concentration at half of the fitted maximal effect)
Outline: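 p53RE-bla cells, seeded at 4,000 per well and rested 5 h at 37 C/5% CO2, received compounds in DMSO for 16 h at 37 C. CellTiter-Glo was then added, and luminescence was read after 30 min at room temperature to gauge cytotoxicity.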

[4] = qHTS assay to test for compound auto fluorescence at 590 nm (red) in HepG2 cells (AID 720674)
Outline: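 Rose Bengal sodium served as the red fluorophore standard. HepG2 monolayers (overnight attachment, MEM with 10% FBS) were exposed to test compounds for 1 hr at 37 C and read at Ex 540/Em 590 nm.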

[5] = qHTS assay to test for compound auto fluorescence at 535 nm (green) in HepG2 cells (AID 720675)
[6] = qHTS assay to test for compound auto fluorescence at 460 nm (blue) in HEK293 cells (AID 720678)
Outline: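 Blue read-out at excitation 405 nm and emission 460 nm follows overnight compound exposure of HEK293 cells at 37C in 5% CO2. Activity is given as auto fluorescence equivalency to triamterene.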

[7] = qHTS assay to test for compound auto fluorescence at 590 nm (red) in HEK293 cells (AID 720679)
Outline: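 Red channel, Ex/Em 540/590nm; signal expressed as equivalency to Rose Bengal sodium. HEK293, 2,000 cells/well, 10% dialyzed FBS; 23 nL compound pinned after 4-5 hr attachment; overnight 37C/5% CO2 before reading.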

[8] = qHTS assay to test for compound auto fluorescence at 460 nm (blue) in HEK293 cell free culture (AID 720681)
Outline: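 Test compounds were pinned into cell-free culture medium (DMEM with 10% FBS) and fluorescence was read directly at Ex/Em 405/460 nm. Signals were expressed as fluorescence equivalents of triamterene, with DMSO vehicle as control.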

[9] = qHTS assay to test for compound auto fluorescence at 535 nm (green) in HEK293 cell free culture (AID 720682)
Outline: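 Green-channel intensity (Ex/Em 485/535 nm) was recorded from compound-treated wells containing only DMEM with 10% FBS. Fluorescein provided the equivalency standard.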

[10] = qHTS assay to test for compound auto fluorescence at 590 nm (red) in HEK293 cell free culture (AID 720683)
Outline: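 Tox21 10K library compounds were pinned into cell-free DMEM with 10% FBS and fluorescence was read at excitation 540 nm. Activity is expressed as Rose Bengal sodium equivalency.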

[11] = qHTS assay to test for compound auto fluorescence at 590 nm (red) in HepG2 cell free culture (AID 720684)
Outline: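 Red fluorescence (540 nm excitation, 590 nm emission) was measured after compound transfer into cell-free MEM supplemented with 10% FBS. Values are equivalencies against Rose Bengal sodium.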

[12] = qHTS assay to test for compound auto fluorescence at 460 nm (blue) in HepG2 cell free culture (AID 720685)
Outline: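 Compound (23 nL) or DMSO pinned into cell-free MEM with 10% FBS; blue fluorescence read at 405/460 nm excitation/emission, expressed as auto-fluorescence equivalency to triamterene.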

[13] = qHTS assay to test for compound auto fluorescence at 535 nm (green) in HepG2 cell free culture (AID 720686)
[14] = qHTS assay to test for compound auto fluorescence at 460 nm (blue) in HepG2 cells (AID 720687)
Outline: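 Cells (2,000/well in MEM with 10% FBS) attached overnight at 37 C, then were exposed to compound or DMSO for 1 hr at 37 C, 5% CO2. Fluorescence read at Ex/Em 405/460 nm, expressed as triamterene-equivalent signal.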

[15] = molecular target: Glucocorticoid receptor (Homo sapiens) (UniProt P04150); test: qHTS assay to identify small molecule agonists of the glucocorticoid receptor (GR) signaling pathway (AID 720691; active means well fitted activation curve with a large enough effect in the signal ratio in the repeat runs, not every such curve was filed as active; inconclusive means weak or mixed curves, or effect the other way; inactive means no such curve, though single readings can be large or run the other way; the % refers to the signal ratio; further: potency means the concentration at half of the fitted maximal effect)
Outline: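 GR-bla HeLa cells (beta-lactamase reporter under glucocorticoid response element) were plated 4 h at 37 C/5% CO2, given compounds in DMSO, and incubated 18 h at 37 C. LiveBLAzer B/G FRET substrate was added for 2 h at room temperature, then fluorescence intensity read.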

[16] = qHTS assay for small molecules that induce genotoxicity in human embryonic kidney cells expressing luciferase-tagged ATAD5 - cell viability (AID 651634; calls by dose curve; further: nearly all actives have a fitted effect of over 25% in size)
Outline: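 HEK293T cells expressing luciferase-tagged ATAD5 were exposed to compound or DMSO for 15.5 hr at 37C, 5% CO2. Viability was then read as live-cell protease activity by CellTiter-Fluor fluorescence after 30 min at 37C.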

[17] = qHTS assay to test for compound auto fluorescence at 535 nm (green) in HEK293 cells (AID 720680)
[18] = molecular target: Glucocorticoid receptor (Homo sapiens) (UniProt P04150); test: qHTS assay to identify small molecule antagonists of the glucocorticoid receptor (GR) signaling pathway (AID 720692; active means well fitted inhibition curve with a large enough effect in the signal ratio in the repeat runs, not every such curve was filed as active; inconclusive means weak or mixed curves, or effect the other way; inactive means no such curve, though single readings can be large or run the other way; the % refers to the signal ratio; further: potency means the concentration at half of the fitted maximal effect)
Outline: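 GR-bla HeLa cells (beta-lactamase reporter under glucocorticoid response element) were pre-plated 4 h at 37 C, treated with compounds plus 5 nM dexamethasone (final) for 18 h, then read by LiveBLAzer B/G FRET fluorescence after 2 h.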

[19] = qHTS assay for small molecule disruptors of the mitochondrial membrane potential - cell viability (AID 720634; calls by dose curve;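 further: human HepG2 liver cancer cells; series mostly up to about 83 µM; nearly all actives have a fitted effect of over 20% in size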)
Outline: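 HepG2 cells seeded overnight at 37 C, then exposed to compound or DMSO for 1 hr at 37 C, 5% CO2. m-MPI dye added, then CellTiter-Glo for 30 min at room temperature; viability read as ATP luminescence.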

[20] = qHTS assay for small molecule disruptors of the mitochondrial membrane potential (AID 720635)
Outline: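 HepG2 cells (2,000/well) attached overnight at 37C, then took compound for 1 hr at 37C, 5% CO2. Mito-MPS dye was added for 30 min; fluorescence was read at 490/535 nm (monomers) and 540/590 nm (aggregates).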
On the % scale 0 is the no-effect control and ±100 the full control effect.

Chain of Glucocorticoid receptor (Homo sapiens) (P04150 whole entry, looked up): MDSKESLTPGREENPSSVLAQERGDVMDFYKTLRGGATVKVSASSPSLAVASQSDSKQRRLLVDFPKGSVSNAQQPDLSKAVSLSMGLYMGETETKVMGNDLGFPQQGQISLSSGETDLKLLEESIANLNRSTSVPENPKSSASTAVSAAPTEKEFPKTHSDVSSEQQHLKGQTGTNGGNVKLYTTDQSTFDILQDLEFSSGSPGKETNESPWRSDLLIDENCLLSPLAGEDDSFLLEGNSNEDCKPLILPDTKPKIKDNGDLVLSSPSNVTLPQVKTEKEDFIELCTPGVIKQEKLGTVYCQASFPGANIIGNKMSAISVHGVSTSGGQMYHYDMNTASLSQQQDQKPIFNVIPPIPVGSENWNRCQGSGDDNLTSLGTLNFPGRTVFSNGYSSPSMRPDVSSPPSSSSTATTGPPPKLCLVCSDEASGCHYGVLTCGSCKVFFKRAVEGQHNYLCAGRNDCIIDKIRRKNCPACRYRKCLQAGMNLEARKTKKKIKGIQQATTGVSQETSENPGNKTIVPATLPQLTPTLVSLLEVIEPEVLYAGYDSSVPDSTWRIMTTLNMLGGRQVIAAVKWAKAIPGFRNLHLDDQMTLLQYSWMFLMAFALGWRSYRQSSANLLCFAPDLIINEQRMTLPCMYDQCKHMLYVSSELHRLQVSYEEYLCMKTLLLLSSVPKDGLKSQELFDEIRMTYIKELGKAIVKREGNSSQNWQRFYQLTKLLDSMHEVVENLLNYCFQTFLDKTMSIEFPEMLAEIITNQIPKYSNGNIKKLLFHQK

CN1CCN(CCCN2c3ccccc3Sc3ccc(S(=O)(=O)N(C)C)cc32)CC1
inactive: Potency [1] | Potency [2] | Potency [3] | fluorescence, relative to Rose Bengal [4] -0.708% [at 18.6 µM] | fluorescence, % of fluorescein control [5] -0.102% [at 18.6 µM] | fluorescence, % of triamterene [6] 0.42% [at 18.6 µM] | fluorescence, % of fluorescent control [7] 0.005% [at 18.6 µM] | fluorescence, % of fluorescent control [8] 0.0966% [at 18.6 µM] | activity change [9] 0.0013% [at 18.6 µM] | fluorescence, % of fluorescent control [10] 0.122% [at 18.6 µM] | fluorescence, % of Rose Bengal [11] 0.748% [at 18.6 µM] | fluorescence, % of fluorescent control [12] 0.208% [at 18.6 µM] | fluorescence, % of fluorescein control [13] 0.0675% [at 18.6 µM] | fluorescence, % of fluorescent control [14] 0.123% [at 18.6 µM] | Potency [15]

O=C(C(=O)c1ccccc1)c1ccccc1
inactive: Potency [1] | Potency [3] | Potency [16] | outcome [4] | outcome [5] | Potency [6] | outcome [7] | outcome [17] | Potency [8] | outcome [9] | outcome [10] | outcome [11] | Potency [12] | outcome [13] | Potency [14] | Potency [15] | Potency [18]

c1cnc2c(n1)CCCC2
inactive: Potency [1] | Potency [2] | Potency [3] | outcome [4] | outcome [5] | Potency [6] | outcome [17] | Potency [8] | outcome [9] | outcome [10] | outcome [11] | Potency [12] | outcome [13] | Potency [14]

CO[C@@]12[C@H](COC(N)=O)C3=C(C(=O)C(C)=C(N)C3=O)N1C[C@@H]1N[C@@H]12
inactive: Potency [19] | Potency [20] | outcome [4] | outcome [5] | Potency [6] | outcome [7] | outcome [17] | Potency [8] | outcome [9] | outcome [10] | outcome [11] | Potency [12] | Potency [14] | Potency [15]
active: Potency [1] 1880 nM | Potency [3] 23700 nM | Potency [18] 21300 nM

CCN(Cc1cccc(S(=O)(=O)O)c1)c1ccc(C(=C2C=CC(=[N+](CC)Cc3cccc(S(=O)(=O)[O-])c3)C=C2)c2ccccc2)cc1
inactive: Potency [2] | Potency [3] | Potency [16] | Potency [19] | outcome [4] | outcome [5] | Potency [6] | outcome [7] | outcome [17] | Potency [8] | outcome [9] | outcome [10] | outcome [11] | Potency [12] | outcome [13]

CC(=O)OCC(=O)[C@H]1CC[C@H]2[C@@H]3CCC4=CC(=O)CC[C@]4(C)[C@H]3CC[C@]12C
inactive: Potency [2] | Potency [3] | Potency [16] | Potency [19] | Potency [20] | outcome [4] | outcome [5] | Potency [6] | outcome [7] | Potency [8] | outcome [9] | outcome [10] | outcome [11] | Potency [12] | outcome [13] | Potency [15]
active: Potency [18] 848 nM

CCCCC(=O)O[C@]1(C(=O)CO)CC[C@H]2[C@@H]3CCC4=CC(=O)CC[C@]4(C)[C@H]3[C@@H](O)C[C@@]21C
inactive: Potency [1] | Potency [2] | Potency [16] | Potency [19] | Potency [20] | outcome [4] | outcome [5] | Potency [6] | outcome [7] | outcome [17] | Potency [8] | outcome [9] | outcome [10] | outcome [11] | Potency [12] | outcome [13]
active: Potency [15] 42.5 nM [inconclusive]
